# According to the supplement of paper PMC6411743:
# ± gives the standard deviation of the averaged measurements. Targets with the largest changes are over-represented here; the source holds about 6,500 in all.
# Key:
# Test in all cases: NP40-soluble protein abundance relative to vehicle (solubility fold change) (ratio); higher = more soluble protein in presence of ATP
# [1] = target: T1, UniProt O95983|O95983-2|K7EIE8
# T1 sequence (whole entry): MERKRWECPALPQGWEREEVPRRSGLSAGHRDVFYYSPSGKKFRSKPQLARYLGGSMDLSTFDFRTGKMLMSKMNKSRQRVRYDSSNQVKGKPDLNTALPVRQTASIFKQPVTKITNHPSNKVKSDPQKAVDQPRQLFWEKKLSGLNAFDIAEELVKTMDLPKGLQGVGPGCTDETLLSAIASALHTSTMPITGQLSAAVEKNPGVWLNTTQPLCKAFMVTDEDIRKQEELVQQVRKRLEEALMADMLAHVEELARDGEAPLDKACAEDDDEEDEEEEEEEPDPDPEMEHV
# Procedure, shortened: (§1)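 Eight concentrations, 0.1 to 10 mM, were tested on Jurkat crude lysate for 10 min at room temperature and then 3 min at 37 °C, in three independent experiments. The lysate was solubilised with 0.8% NP40 and benzonase, ultracentrifuged, and the supernatant TMT-labelled for LC-MS/MS. Each value is the fold change against the detergent-processed vehicle in its own replicate, from vsn-normalised intensities.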
# UniProt P11177|P11177-2 = target: T2, UniProt P11177|P11177-2
# T2 sequence (whole entry): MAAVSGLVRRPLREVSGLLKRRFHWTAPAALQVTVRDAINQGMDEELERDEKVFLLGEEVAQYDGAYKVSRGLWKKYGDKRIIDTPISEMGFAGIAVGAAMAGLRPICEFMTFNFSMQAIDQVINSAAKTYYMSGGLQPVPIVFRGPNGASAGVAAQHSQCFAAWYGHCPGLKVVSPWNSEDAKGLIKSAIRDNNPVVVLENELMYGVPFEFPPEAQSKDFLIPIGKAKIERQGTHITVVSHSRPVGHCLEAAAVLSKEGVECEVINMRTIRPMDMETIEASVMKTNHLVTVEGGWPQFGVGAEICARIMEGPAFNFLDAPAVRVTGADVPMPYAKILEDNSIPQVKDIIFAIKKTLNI
# Procedure, shortened: as §1
# [2] = target: T3, UniProt P29728-2|A0A087X0V5|P29728
# T3 sequence (whole entry): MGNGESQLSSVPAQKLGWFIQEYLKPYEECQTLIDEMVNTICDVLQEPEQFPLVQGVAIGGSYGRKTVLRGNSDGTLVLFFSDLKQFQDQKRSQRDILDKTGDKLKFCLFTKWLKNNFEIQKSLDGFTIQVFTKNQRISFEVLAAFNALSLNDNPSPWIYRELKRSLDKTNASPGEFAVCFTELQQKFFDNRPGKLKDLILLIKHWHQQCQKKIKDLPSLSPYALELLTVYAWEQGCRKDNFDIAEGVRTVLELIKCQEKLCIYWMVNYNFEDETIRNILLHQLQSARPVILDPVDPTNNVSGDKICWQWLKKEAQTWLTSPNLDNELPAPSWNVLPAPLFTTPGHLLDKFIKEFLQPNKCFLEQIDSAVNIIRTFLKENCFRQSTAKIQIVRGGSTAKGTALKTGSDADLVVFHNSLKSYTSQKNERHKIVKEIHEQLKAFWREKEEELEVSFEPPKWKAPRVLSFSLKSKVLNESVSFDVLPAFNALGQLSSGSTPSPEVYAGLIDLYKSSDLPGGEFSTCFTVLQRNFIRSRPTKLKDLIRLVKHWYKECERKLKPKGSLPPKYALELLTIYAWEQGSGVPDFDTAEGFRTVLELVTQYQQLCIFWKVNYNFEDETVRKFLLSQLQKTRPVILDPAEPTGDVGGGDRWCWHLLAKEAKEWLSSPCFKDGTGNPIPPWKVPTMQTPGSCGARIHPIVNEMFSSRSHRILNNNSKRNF
# Procedure, shortened: as §1
# [3] = target: T4, UniProt P52594|P52594-2|P52594-3|P52594-4
# T4 sequence (whole entry): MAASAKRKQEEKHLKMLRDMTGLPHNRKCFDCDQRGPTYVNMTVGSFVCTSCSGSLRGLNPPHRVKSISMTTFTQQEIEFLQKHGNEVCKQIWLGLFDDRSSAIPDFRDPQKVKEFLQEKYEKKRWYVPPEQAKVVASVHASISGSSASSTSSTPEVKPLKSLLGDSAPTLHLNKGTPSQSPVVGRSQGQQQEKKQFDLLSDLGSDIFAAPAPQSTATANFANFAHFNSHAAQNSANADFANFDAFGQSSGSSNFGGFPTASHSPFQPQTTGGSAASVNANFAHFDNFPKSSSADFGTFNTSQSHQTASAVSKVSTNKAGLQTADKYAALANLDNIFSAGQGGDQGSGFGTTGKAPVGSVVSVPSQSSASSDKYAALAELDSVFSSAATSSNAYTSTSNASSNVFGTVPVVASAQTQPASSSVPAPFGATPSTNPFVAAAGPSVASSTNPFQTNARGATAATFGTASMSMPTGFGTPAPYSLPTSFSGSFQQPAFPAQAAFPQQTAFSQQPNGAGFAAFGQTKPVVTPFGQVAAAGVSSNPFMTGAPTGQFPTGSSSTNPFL
# Procedure, shortened: as §1
# UniProt P52757|P52757-9 = target: T5, UniProt P52757|P52757-9
# T5 sequence (whole entry): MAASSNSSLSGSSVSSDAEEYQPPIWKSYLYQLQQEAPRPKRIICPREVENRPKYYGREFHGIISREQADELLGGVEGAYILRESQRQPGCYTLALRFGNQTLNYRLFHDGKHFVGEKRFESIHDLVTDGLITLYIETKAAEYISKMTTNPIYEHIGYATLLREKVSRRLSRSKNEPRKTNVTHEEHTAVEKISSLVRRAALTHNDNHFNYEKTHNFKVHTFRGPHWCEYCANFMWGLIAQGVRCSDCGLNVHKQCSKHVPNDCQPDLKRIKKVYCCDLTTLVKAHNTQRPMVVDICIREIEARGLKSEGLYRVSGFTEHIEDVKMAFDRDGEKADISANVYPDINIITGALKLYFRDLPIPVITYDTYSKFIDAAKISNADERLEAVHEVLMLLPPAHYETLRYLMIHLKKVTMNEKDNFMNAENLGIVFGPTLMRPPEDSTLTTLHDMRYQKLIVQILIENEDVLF
# Procedure, shortened: as §1
# UniProt Q02040 = target: T6, UniProt Q02040
# T6 sequence (whole entry): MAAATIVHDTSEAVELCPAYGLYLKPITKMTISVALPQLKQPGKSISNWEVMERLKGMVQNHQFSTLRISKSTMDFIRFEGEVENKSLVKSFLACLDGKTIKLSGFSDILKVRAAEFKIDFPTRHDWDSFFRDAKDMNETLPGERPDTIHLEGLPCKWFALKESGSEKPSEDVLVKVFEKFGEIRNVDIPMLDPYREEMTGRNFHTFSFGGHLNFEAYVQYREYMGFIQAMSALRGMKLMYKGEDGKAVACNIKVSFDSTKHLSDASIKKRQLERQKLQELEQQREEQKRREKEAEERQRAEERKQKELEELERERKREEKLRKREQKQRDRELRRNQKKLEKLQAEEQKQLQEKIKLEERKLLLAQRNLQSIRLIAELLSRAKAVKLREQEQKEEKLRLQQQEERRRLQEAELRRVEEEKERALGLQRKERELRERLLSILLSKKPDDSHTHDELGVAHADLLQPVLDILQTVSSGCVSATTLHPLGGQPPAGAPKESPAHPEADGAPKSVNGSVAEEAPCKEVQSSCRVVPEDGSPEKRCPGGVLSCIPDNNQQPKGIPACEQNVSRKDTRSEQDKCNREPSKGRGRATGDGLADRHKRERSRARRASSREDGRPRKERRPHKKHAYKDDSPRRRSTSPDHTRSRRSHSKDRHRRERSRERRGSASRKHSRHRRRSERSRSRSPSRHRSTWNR
# Procedure, shortened: as §1
# YWHAZ = target: T7, YWHAZ (UniProt P63104)
# T7 sequence (whole entry): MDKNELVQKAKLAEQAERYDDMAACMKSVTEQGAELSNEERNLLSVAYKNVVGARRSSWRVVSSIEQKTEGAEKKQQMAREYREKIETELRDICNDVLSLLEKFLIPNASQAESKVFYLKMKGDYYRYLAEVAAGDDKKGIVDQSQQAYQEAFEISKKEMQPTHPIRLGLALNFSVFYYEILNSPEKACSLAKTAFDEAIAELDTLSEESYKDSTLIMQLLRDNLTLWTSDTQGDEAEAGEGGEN
# Procedure, shortened: as §1
smiles,measurement,setting,value
Nc1ncnc2c1ncn2[C@@H]1O[C@H](COP(=O)(O)OP(=O)(O)OP(=O)(O)O)[C@@H](O)[C@H]1O [adenosine triphosphate],NP40-soluble protein abundance,[1]; concentration: 6mM,1.02 ± 0.16
same,NP40-soluble protein abundance,[1]; concentration: 8mM,1.01 ± 0.065
same,NP40-soluble protein abundance,[1]; concentration: 10mM,0.92 ± 0.082
same,NP40-soluble protein abundance,UniProt P11177|P11177-2; concentration: 1mM,1.14 ± 0.069
same,NP40-soluble protein abundance,UniProt P11177|P11177-2; concentration: 2mM,1.04 ± 0.041
same,NP40-soluble protein abundance,UniProt P11177|P11177-2; concentration: 4mM,1 ± 0.05
same,NP40-soluble protein abundance,UniProt P11177|P11177-2; concentration: 6mM,1.02 ± 0.18
same,NP40-soluble protein abundance,UniProt P11177|P11177-2; concentration: 8mM,1.05 ± 0.14
same,NP40-soluble protein abundance,UniProt P11177|P11177-2; concentration: 10mM,1.02 ± 0.12
same,NP40-soluble protein abundance,[2]; concentration: 1mM,1.73 ± 0.11
same,NP40-soluble protein abundance,[2]; concentration: 2mM,1.65 ± 0.019
same,NP40-soluble protein abundance,[2]; concentration: 4mM,1.7 ± 0.046
same,NP40-soluble protein abundance,[2]; concentration: 6mM,1.55 ± 0.12
same,NP40-soluble protein abundance,[2]; concentration: 8mM,1.74 ± 0.042
same,NP40-soluble protein abundance,[2]; concentration: 10mM,1.68 ± 0.047
same,NP40-soluble protein abundance,[3]; concentration: 1mM,0.945 ± 0.033
same,NP40-soluble protein abundance,[3]; concentration: 2mM,0.961 ± 0.012
same,NP40-soluble protein abundance,[3]; concentration: 4mM,0.963 ± 0.019
same,NP40-soluble protein abundance,[3]; concentration: 6mM,0.987 ± 0.037
same,NP40-soluble protein abundance,[3]; concentration: 8mM,0.93 ± 0.052
same,NP40-soluble protein abundance,[3]; concentration: 10mM,0.918 ± 0.033
same,NP40-soluble protein abundance,UniProt P52757|P52757-9; concentration: 1mM,0.952 ± 0.13
same,NP40-soluble protein abundance,UniProt P52757|P52757-9; concentration: 2mM,0.971 ± 0.14
same,NP40-soluble protein abundance,UniProt P52757|P52757-9; concentration: 4mM,1 ± 0.23
same,NP40-soluble protein abundance,UniProt P52757|P52757-9; concentration: 6mM,0.948 ± 0.094
same,NP40-soluble protein abundance,UniProt P52757|P52757-9; concentration: 8mM,0.989 ± 0.091
same,NP40-soluble protein abundance,UniProt P52757|P52757-9; concentration: 10mM,0.983 ± 0.12
same,NP40-soluble protein abundance,UniProt Q02040; concentration: 1mM,1.4 ± 0.24
same,NP40-soluble protein abundance,UniProt Q02040; concentration: 2mM,1.56 ± 0.34
same,NP40-soluble protein abundance,UniProt Q02040; concentration: 4mM,1.8 ± 0.45
same,NP40-soluble protein abundance,UniProt Q02040; concentration: 6mM,2.02 ± 0.41
same,NP40-soluble protein abundance,UniProt Q02040; concentration: 8mM,2.19 ± 0.54
same,NP40-soluble protein abundance,UniProt Q02040; concentration: 10mM,2.43 ± 0.62
same,NP40-soluble protein abundance,YWHAZ; concentration: 1mM,0.892 ± 0.2
same,NP40-soluble protein abundance,YWHAZ; concentration: 2mM,0.94 ± 0.045
same,NP40-soluble protein abundance,YWHAZ; concentration: 4mM,0.896 ± 0.025
same,NP40-soluble protein abundance,YWHAZ; concentration: 6mM,0.918 ± 0.17
same,NP40-soluble protein abundance,YWHAZ; concentration: 8mM,0.8927 ± 0.0068
same,NP40-soluble protein abundance,YWHAZ; concentration: 10mM,0.819 ± 0.066
